Several values for one entry are separate records, joined by “and”; a condition that tells them apart may be missing. Equal values may be shown once. The panel holds about 79,000 compounds, 15% with a hit somewhere; the sample as a whole holds those more often. Cut-off read from the data, not from the text of the source: active = growth inhibition above about 70%; inactive = the rest.
Experiments:
[1] = NCI Yeast Anticancer Drug Screen. Data for the rad50 strain (AID 155);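 note: 0% = growth of vehicle-only cultures of the same strain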; settings: S. cerevisiae rad50 strain growth inhibition, active compounds read high; at 50.0 µM unless noted
In short: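 A DNA repair-deficient yeast mutant serves as the test organism; compound-induced growth inhibition is calculated against vehicle-treated cells.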

[2] = NCI Yeast Anticancer Drug Screen. Data for the mec2-1 strain (AID 157); settings: S. cerevisiae mec2-1 strain, active compounds read high; at 50.0 µM unless noted
In short: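 Yeast mec2-1 mutant treated with compound. Readout: growth inhibition vs vehicle controls.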

[3] = NCI Yeast Anticancer Drug Screen. Data for the sgs1 mgt1 strain (AID 161);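 note: 0% = growth of cultures given vehicle only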; settings: S. cerevisiae sgs1 mgt1 strain, active compounds read high; at 50.0 µM unless noted
In short: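 Test agents were incubated with a DNA-repair-mutant yeast strain. Growth was then read and compared against vehicle-treated controls.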

[4] = NCI Yeast Anticancer Drug Screen. Data for the cln2 rad14 strain (AID 165);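 note: 0% = growth equal to vehicle treated cultures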; settings: S. cerevisiae cln2 rad14 strain, active compounds read high; at 50.0 µM unless noted
In short: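 cln2 rad14 yeast strain; compound exposure; growth inhibition read vs vehicle controls.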

[5] = NCI Yeast Anticancer Drug Screen. Data for the bub3 strain (AID 167); settings: S. cerevisiae bub3 mutant strain, active compounds read high; at 50.0 µM unless noted
In short: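 Inhibition values come from growth of compound-treated mutant yeast normalised to vehicle-treated controls.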

[6] = NCI Yeast Anticancer Drug Screen. Data for the mlh1 rad18 strain (AID 175); settings: S. cerevisiae mlh1 rad18 strain growth inhibition, active compounds read high; at 50.0 µM unless noted
In short: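 Yeast w/ defined DNA-repair lesions; compound exposure; growth vs vehicle controls → % inhibition.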

Measured: growth inhibition

CC(=O)Nc1ccccc1C(C#N)Cc1ccccc1 (stereo not given)
inactive: [1] 13.3% | [2] 5.55% | [3] 14.1% | [4] -32.4% | [5] 1.15% | [6] 8.95%

COC(=O)/C=C(\C(=O)OC)N1CCCCC1
inactive: [1] 1.55% | [2] -3.8% | [3] -6.55% | [4] -29.9% | [5] 2.3% | [6] -23.1%

CC(Cl)(c1ccccc1)C1OCCO1 (stereo not given)
inactive: [1] 1.75% | [2] 19.9% | [3] 8.1% | [4] -20.9% | [5] -5.9% | [6] -1.5%

CC(C)N(CC(C)(C)O)C(=O)c1ccccc1
inactive: [1] -5.35% | [2] 11.7% | [3] 17.1% | [4] 6.1% | [5] -14.7% | [6] -8.4%

CCS(=O)(=O)/C=C/c1cccs1
inactive: [1] -9.1% | [2] -7.95% | [3] -8.65% | [4] -47.6% | [5] 4.8% | [6] -17.6%

O=C(O)C1Oc2cc3ccccc3cc2O1
inactive: [1] 30.4% | [2] 16.4% | [3] 19.8% | [4] 20.3% | [5] 23.1% | [6] 24.5%

CC(O)C1(O)CCCCC1 (stereo not given)
inactive: [1] -11.8% | [2] -1.95% | [3] -2.05% | [4] -29.6% | [5] -13.2% | [6] -14.8%

CN1N=C(c2ccncc2)OC1c1cccc(F)c1 (stereo not given)
inactive: [1] -58% | [2] -45.4% | [3] -25.6% | [4] 6.5% | [5] 4.9% | [6] -16%

N#C/C(=C/n1c(=S)[nH]c2ccccc21)C(N)=O
inactive: [1] -30.3% | [2] -38.6% | [3] -19.2% | [4] -12.4% | [5] -7.25% | [6] -14.6%

CC(C)(C)NNC(=O)CCn1[nH]c(=O)c(Cl)c(Cl)c1=O
inactive: [1] -0.8% | [2] -5.25% | [3] -18.9% | [4] -2.25% | [5] -16% | [6] -12.3%

OCCCNCc1ccccn1
inactive: [1] 7.25% | [2] -13.7% | [3] -20.4% | [4] 22.2% | [5] -12.2% | [6] -16.6%

O=S(=O)(O)C(I)S(=O)(=O)O
inactive: [1] -19.1% | [2] -2.65% | [3] -19.4% | [4] -18.2% | [5] -10.8% | [6] -20%

CN(C)c1cccc2c(S(=O)(=O)NCCCNCCN)cccc12
inactive: [1] 7.6% | [2] -18.4% | [3] -20.9% | [4] 24.4% | [5] -21.2% | [6] -6.6%

CNC(=S)C#N
inactive: [1] -21.8% | [2] -14.4% | [3] -15.3% | [4] 11.9% | [5] -13% | [6] 0.1%

CCOC(=O)c1cc(C(O)C(O)C(O)CO)oc1C (stereo not given)
inactive: [1] 14.6% | [2] 2.1% | [3] -6.45% | [4] -13.1% | [5] 21.9% | [6] 18.1%

CN(C)c1ccc(-c2nc(-c3cc4c(ccc5ccccc54)oc3=O)cs2)cc1
inactive: [1] 22.1% | [2] 15.6% | [3] -7.55% | [4] 6.4% | [5] -19.8% | [6] -36%

O=C(CS(=O)(=O)c1ccccc1)c1ccccc1
inactive: [1] -14.4% and 14.6% | [2] -18.9% and 13.1% | [3] -6.05% and 12.6% | [4] 8.75% and 1.5% | [5] 0.55% and 29.9% | [6] -29.9% and 28.3%

Cc1ccc(NCC(=O)N2CC(=O)Nc3ccccc32)c(C)c1
inactive: [1] -26.2% | [2] -39.1% | [3] -43.8% | [4] -3.4% | [5] -27.7% | [6] -31.3%

CC1SCc2nc3ccccc3n21 (stereo not given)
inactive: [1] 2.25% | [2] -10.8% | [3] 27.9% | [4] 12.1% | [5] 5.7% | [6] -35.5%

COc1cc2c(cc1OC)C1CC3(CCN1CC2)CC(=O)NC3=O (stereo not given)
inactive: [1] -8.65% | [2] -5.5% | [3] -4.75% | [4] -78.8% | [5] -11.9% | [6] 1.35%
